# A number with no mark means an inactive call. Calls of active or inactive are those of the source. The call rests on the fitted dose curve.
# Molecular target: Estrogen receptor (Homo sapiens) (UniProt P03372)
# Assay: qHTS assay to identify small molecule agonists of the estrogen receptor alpha (ER-alpha) signaling pathway in the presence of an antagonist (AID 1259383); further: nearly all actives have a fitted effect of over 15% in size; on activation: top concentration of the series differs between compounds
# Conditions: VM7Luc4E2 cells, ERE-luciferase, +ICI-182,780, 22 h; series mostly up to 92.4 µM; activation: at the top concentration
# Text: National Center for Advancing Translational Sciences [NCATS] NIH Chemical Genomics Center [NCGC] U.S. Environmental Protection Agency [EPA] National Institutes of Environmental Health Sciences [NIEHS] National Toxicology Program [NTP] Assay overview: Estrogen receptor (ER), a member of nuclear hormone receptor plays an important role in development, metabolic homeostasis and reproduction. Two subtypes of ER, ER-alpha and ER-beta, have similar expression patterns with some uniqueness in both types. Endocrine disrupting chemicals (EDCs) and their interactions with steroid hormone receptors like ER causes disruption of normal endocrine function. Therefore, it is important to understand the effect of environmental chemicals in ER signaling pathway. For identifying ER agonists, VM7Luc4E2 cell line has been used in the current assay. VM7Luc4E2 cell line (provided by Denison MS, University of California) endogenously expresses full-length ER-alpha and is stably transfected with a plasmid containing four estrogen responsive elements (ERE) upstream of a luciferase reporter gene. This current screening for measuring luciferase reporter gene activity using VM7Luc4E2 cells against Tox21 10K library collection is a confirmation study on agonist mode screening in presence of ER-antagonist (ICI-182,780) at 10.0nM final concentration.
# Assay Protocol Summary: VM7Luc4E2 cells were cultured in phenol red free assay medium containing 10% charcoal stripped FBS for 5 days prior to the assay. The cells were dispensed at 4,000 cells in 4uL of assay medium per well into white wall/solid-bottom 1536-well plates (Corning Life Sciences, Corning, NY) using a Multidrop Combi (Thermo Fisher Scientific Inc., Waltham, MA) dispenser. After the assay plates were incubated at 37C and 5% CO2 for 24hr, 1uL of 10.0nM (final concentration) ICI-182,780 or assay buffer was added using two separate tips of Flying Reagent Dispenser (FRD, Aurora Discovery, San Diego, CA). Then 23nL of compounds dissolved in DMSO at 15 concentrations and positive controls or DMSO only was transferred to the assay plates by a Pintool station (Wako, San Diego, CA). The assay plates were incubated at 37C and 5% CO2 for 22hr. For luciferase read, 4uL/well ONE-Glo reagent (Promega Corporation, Madison, WI) was added to each well using FRD and after 30min incubation at room temperature, luminescence signal was measured on ViewLux plate reader (PerkinElmer, Shelton, CT).
# On the % scale 0 is the no-effect control and ±100 the full control effect; potency means the concentration at half of the fitted maximal effect.
# Chain of Estrogen receptor (Homo sapiens) (P03372 whole entry, looked up): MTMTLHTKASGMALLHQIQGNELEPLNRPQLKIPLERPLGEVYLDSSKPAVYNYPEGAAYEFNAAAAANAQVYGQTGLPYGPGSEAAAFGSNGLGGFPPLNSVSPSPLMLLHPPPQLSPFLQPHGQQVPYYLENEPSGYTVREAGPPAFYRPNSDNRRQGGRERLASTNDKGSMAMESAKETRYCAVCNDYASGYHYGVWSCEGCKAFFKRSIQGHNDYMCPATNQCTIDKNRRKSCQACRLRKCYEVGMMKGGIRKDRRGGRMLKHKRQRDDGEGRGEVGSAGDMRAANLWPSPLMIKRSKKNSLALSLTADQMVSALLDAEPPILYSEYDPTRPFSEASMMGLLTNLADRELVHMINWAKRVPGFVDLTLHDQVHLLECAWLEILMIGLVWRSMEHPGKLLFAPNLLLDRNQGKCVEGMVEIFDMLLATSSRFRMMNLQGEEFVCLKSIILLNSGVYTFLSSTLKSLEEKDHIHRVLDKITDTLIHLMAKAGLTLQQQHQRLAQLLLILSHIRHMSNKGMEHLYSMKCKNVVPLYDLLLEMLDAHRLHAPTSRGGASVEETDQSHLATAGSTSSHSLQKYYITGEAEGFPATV
Compound,activation,Potency
CC1=C(C(=O)OC(C)C)C(c2cccc([N+](=O)[O-])c2)C(C(=O)OC2CN(C(c3ccccc3)c3ccccc3)C2)=C(N)N1 (stereo not given),0.73% [at 42.5 µM],
NNc1nc(-c2ccccc2)cs1,6.86%,
O=C(N/N=C/c1ccccc1O)c1ccncc1,4.62% [at 42.5 µM],
O=c1[nH]sc2ccccc12,-3.27%,
OCCN(CCO)c1nc(N2CCCCC2)c2nc(N(CCO)CCO)nc(N3CCCCC3)c2n1,-3.2% [at 42.5 µM],
O=c1cccccc1O,1.98%,
C=CC(=O)OCC(CO)(COC(=O)C=C)COC(=O)C=C,,inactive
CCCCCOc1ccccc1/C(=C\SC)n1ccnc1,-1.15% [at 42.5 µM],
N=C1C=CC(=C(c2ccc(N)cc2)c2ccc(N)cc2)C=C1,-15.1%,
O=C(NOCC1CC1)c1ccc(F)c(F)c1Nc1ccc(I)cc1Cl,0.0948% [at 42.5 µM],
COC(=O)c1cc(Cl)ccc1OC,0.591% [at 42.5 µM],
CC1=NC(C)OC1C (stereo not given),-0.274%,
CCN(CCC#N)c1ccc(N=Nc2c(Cl)cc([N+](=O)[O-])cc2Cl)cc1,3.66%,
CC[C@@]1(O)C(=O)OCc2c1cc1n(c2=O)Cc2cc3c(CN(C)C)c(O)ccc3nc2-1,-5.85% [at 42.5 µM],
CCCCCCCCCCCCc1ccc(O)cc1,,10.9 µM (active)
Fc1ccc(C(c2ccc(F)cc2)N2CCN(C/C=C/c3ccccc3)CC2)cc1,-0.0983% [at 42.5 µM],
CS(=O)(=O)CCNCc1ccc(-c2ccc3ncnc(Nc4ccc(OCc5cccc(F)c5)c(Cl)c4)c3c2)o1,-1.89% [at 42.5 µM],
CCN(Cc1cccnc1)C(=O)c1cccc(Cl)c1[C@]1(C)C(=O)N(Cc2ccc(OC)cc2OC)c2ccc(Cl)cc21,0.446%,
CN(C)c1ccc(SC#N)cc1,0.0513%,
COc1c(C)c2c(c(O)c1C/C=C(\C)CCC(=O)O)C(=O)OC2,-0.184% [at 42.5 µM],

Compound,activation,Potency
CC1(C)CCC(C)(C)c2cc(C(=O)Nc3ccc(C(=O)O)cc3)ccc21,2.6%,
Cn1cc(C(=O)[C@@H]2CCc3nc[nH]c3C2)c2ccccc21,0.31% [at 42.5 µM],
COC(=O)C1=C(C)NC(C)=C(C(=O)OCC(C)C)C1c1ccccc1[N+](=O)[O-] (stereo not given),,inactive
CCCC(=O)OC[C@@H](OC(=O)CCC)[C@@H](OC(=O)CCC)[C@H](Cn1c2nc(=O)[nH]c(=O)c-2nc2cc(C)c(C)cc21)OC(=O)CCC,-8.75% [at 42.5 µM],
CCc1oc2ccccc2c1C(=O)c1cc(Br)c(O)c(Br)c1,0.149% [at 42.5 µM],
Nc1ccccc1O,-5.97%,
C[n+]1ccn(Cc2ccccc2)c1,-0.631%,
ON=C1CCCC1,4.41%,
Clc1ccc(C(Cn2ccnc2)OCc2ccc(Sc3ccccc3)cc2)c(Cl)c1 (stereo not given),-0.609% [at 42.5 µM],
O=S1(=O)CC(Cl)(Cl)C(Cl)(Cl)C1,-16.1%,
CCOC(=O)c1nc(C(Cl)(Cl)Cl)n(-c2ccc(Cl)cc2Cl)n1,-2.87%,
Cc1c(C)c2c(c(C)c1O)CCC(C)(COc1ccc(CC3SC(=O)NC3=O)cc1)O2 (stereo not given),,inactive
NNc1nc(-c2ccc(N)cc2)cs1,0.724%,
O=C(Oc1cccc2cccnc12)c1ccccc1,1.87% [at 42.5 µM],
CCCCCCCC[P+](CCCCCCCC)(CCCCCCCC)CCCCCCCC,-13.9%,
O=C1c2c(O)ccc(Nc3ccc(CCO)cc3)c2C(=O)c2c([N+](=O)[O-])ccc(O)c21,4.26%,
CC(=O)S[C@@H]1CC2=CC(=O)CC[C@]2(C)[C@H]2CC[C@@]3(C)[C@@H](CC[C@@]34CCC(=O)O4)[C@H]12,-1.31%,
N/C(=N\N=C\c1ccc(Cl)cc1)N/N=C/c1ccc(Cl)cc1,7.93% [at 42.5 µM],
CCC1=C[C@@H]2CN(C1)Cc1c([nH]c3ccccc13)[C@@](C(=O)OC)(c1cc3c(cc1OC)N(C)[C@H]1[C@@](O)(C(=O)OC)[C@H](OC(C)=O)[C@]4(CC)C=CCN5CC[C@]31[C@@H]54)C2,-2.93% [at 42.5 µM],
CNC(=O)c1ccccc1,0.678%,
